# Shown are actives, neighbours in structure and some others; about 3.8% of the full set was active somewhere.
# ERa coact pot: enhances coactivator binding to human estrogen receptor alpha | P03372 | TR-FRET ERalpha-LBD/SRC-Cy5 coactivator binding, 2 h; 100 = basal binding, no effect | coactivator binding (% of control), % at 25.6 µM | actives 1.3% (n = 86,000); in the data active = activity above about 200%;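 note: binding measured in presence of low estradiol as agonist stimulus; 0% = peptide alone without receptor and 100% = receptor with peptide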
# Target sequence (P03372 whole entry, looked up, the tested form may be a part): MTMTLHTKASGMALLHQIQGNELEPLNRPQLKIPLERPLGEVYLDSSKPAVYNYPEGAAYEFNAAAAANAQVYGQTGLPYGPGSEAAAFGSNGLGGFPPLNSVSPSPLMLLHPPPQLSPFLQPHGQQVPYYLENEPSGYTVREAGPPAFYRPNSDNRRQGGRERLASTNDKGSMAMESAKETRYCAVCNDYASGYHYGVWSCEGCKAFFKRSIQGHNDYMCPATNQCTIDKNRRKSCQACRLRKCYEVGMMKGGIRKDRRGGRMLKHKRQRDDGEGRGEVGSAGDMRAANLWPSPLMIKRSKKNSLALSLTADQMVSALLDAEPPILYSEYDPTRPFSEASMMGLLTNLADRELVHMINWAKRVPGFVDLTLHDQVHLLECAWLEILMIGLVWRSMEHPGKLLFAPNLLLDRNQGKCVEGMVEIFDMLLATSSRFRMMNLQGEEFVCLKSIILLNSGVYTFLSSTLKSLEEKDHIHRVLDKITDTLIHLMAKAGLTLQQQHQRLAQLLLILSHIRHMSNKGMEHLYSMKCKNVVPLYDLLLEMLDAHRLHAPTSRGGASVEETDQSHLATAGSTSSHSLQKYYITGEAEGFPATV
# ERa coact inh: ER-alpha (human) coactivator binding inhibition. P03372. TR-FRET ER-alpha LBD / SRC-1 peptide, estradiol-bound. AID 629. actives 1.7% (n = 86,000). inhibition, % at 25.6 µM; in the data active = inhibition above about 50%;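 note: 0% = receptor plus peptide control and 100% = peptide only without receptor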
# hDAT+cocaine: modulates human dopamine transporter uptake under cocaine. Q01959. LLC-PK1 hDAT cells, [14C]-dopamine uptake with cocaine IC80; actives deviate in either direction. B-score at 10 µM. actives 1.3% (n = 110,000);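 active = Z score or B-score, a plate-position-corrected score, falls beyond the plate's 99.7% confidence bounds, in either direction; inactive = both scores lie inside the 99.7% bounds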;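 note: scored against the spread of the other compound wells on the same plate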
# MT1-MMP txn act: activates MT1-MMP transcription; activation factor at 10 µM; actives 0.16% (n = 86,000); HT1080 MT1-MMP promoter luciferase reporter, luminescence, overnight; hits give high values;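 active = activation factor of at least 2 for MT1-MMP transcription at 10 µM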
# ERb coact inh: ER-beta (human) coactivator binding inhibition. actives 1.3% (n = 86,000). Q92731. inhibition, % at 25.6 µM. AID 633. TR-FRET ER-beta LBD / SRC1-Cy5 peptide binding; receptor agonist-loaded with 1 µM estradiol;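 active = compounds whose percent inhibition of the receptor-coactivator binding signal exceeds about 50% in the single-dose screen, limit read from the data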;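 note: 0% = receptor plus peptide wells without compound and 100% = peptide-only wells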
# Starred values were filed as active, the others as inactive; x = no result given; + = active, no number; [ ] = dose if it differs, or a comment.
SMILES,ERa coact pot,ERa coact inh,hDAT+cocaine,MT1-MMP txn act,ERb coact inh
Cc1nc2ccc(S(=O)(=O)NCC(=O)NCCN3CCCCCC3)cc2s1,54.5,57.1*[fluorescence artefact?],-0.553,1.1,22.4
S=C1NCCOCCOCCOCCOCCNC(=S)NCCOCCOCCOCCOCCN1,102.0,-10.2,-0.00032,1.2,-6.0
CSc1nc(N)c(C#N)c(-c2ccc(Cl)cc2)c1C#N,254.8*[fluorescence artefact?],42.0,-0.0113,0.9,33.5
O=C(Nc1ccc2snnc2c1)N1CCN(c2ccccc2)CC1,626.9*[fluorescence artefact?],-21.1,2.48,1.2,-42.3
COc1ccc(C(=O)N2CCC(=O)N(C(CO)Cc3ccccc3)CC2)cc1 (stereo not drawn),x,x,0.319,x,x
O=C1CC(O)(C(F)F)Oc2ccc3ccccc3c21 (stereo not drawn),98.3,5.6,-0.29,1.2,-1.4
O=C(CSCc1cccc(Cl)c1)N/N=C/c1ccc(OCC(=O)N2CCCCC2)cc1,x,x,1.53,x,x
Cc1nc(N2CCN(Cc3nc4ccccc4[nH]3)CC2)c2oc3ccccc3c2n1,103.9,-3.7,2.51*,1,2.4
Cc1ccc(-c2nc(Nc3ccccc3)n[nH]2)cc1,109.1,-1.1,-3*,1.8,9.7
CCCC[C@H]1C[C@@H]1[C@@H]1N(P(=O)(c2ccccc2)c2ccccc2)[C@](CO)(c2ccccc2)CC12CC2,x,x,x,1.1,x
N#C/C(=C\c1ccc(O)c(O)c1)S(=O)(=O)c1ccccc1,x,x,-2.62*,1.1,x
O=C(OCC(=O)N1CCN(C(=O)c2ccco2)CC1)c1cc(-c2cccc(Br)c2)nc2ccccc12,163.1,0.8,2.04,1,4.5
COc1ccc(CN2C(=O)[C@H]3Cc4c([nH]c5ccccc45)C(C)(C)N3C2=O)cc1,x,x,0.052,x,x
C/C(N)=C(/C#N)C(=O)CSc1nc2ccc(C)cc2[nH]1,49.5,36.1,0.0148,1.2,57.0*[fluorescence artefact?]
CCCCOC(=O)n1c(SCC(=O)N(CC)CC)nc2ccccc21,101.3,-1.5,3.93*,1,-6.9
COc1cc(CNCCc2c[nH]c3ccccc23)ccc1OCc1ccccc1F,x,x,2.46*,x,x
CCCCC(CC)C(=O)NCc1ccccc1OC (stereo not drawn),128.3,-2.0,-0.00334,1.1,52.5*
COc1nc(-c2ccccc2)ccc1-c1noc(-c2ccccc2F)n1,x,x,-1.57,1.2,x
Clc1cc(Cl)cc(C2=NC(Cc3ccccc3)CO2)c1 (stereo not drawn),x,x,1.2,x,x
O=C(CSc1ncnc2c1oc1ccccc12)Nc1ccc2c(c1)OCCO2,764.6*[fluorescence artefact?],42.8,-0.41,1.2,56.9*[fluorescence artefact?]
Cn1c(SCC2CCCCC2)nnc1-c1ccncc1,121.2,-1.4,-7.89*,1.2,-1.7
COc1cccc(N=Cc2c[nH][nH]c2=O)c1,x,x,-7.69*,x,x
Cc1sc2ncnc(SCC(=O)c3ccc(Cl)s3)c2c1C,243.1*,-0.4,x,1.2,-2.7
COC(=O)[C@@H]1C[C@H]1[C@@H](NC(=O)c1cc(C)nn1C)c1ccccc1,x,x,x,1.2,x
c1csc(Cc2nn3c(-c4n[nH]c5c4CCC5)nnc3s2)c1,27.3,86.7*[fluorescence artefact?],0.0532,1.3,62.3*
SMILES,ERa coact pot,ERa coact inh,hDAT+cocaine,MT1-MMP txn act,ERb coact inh
O=[N+]([O-])c1cc([N+](=O)[O-])c(N2CCCCCC2)cc1NCCO,x,x,-0.77,x,x
Cc1c(NC(=O)c2ccccc2)c(=O)n(-c2ccccc2)n1C,99.5,14.0,-1.42,1.1,10.4
N#CC(c1ccc(Cl)cc1)c1ccc2c(C(F)(F)F)cc(C(F)(F)F)nc2n1 (stereo not drawn),109.9,2.0,-3.65*,0.6,3.4
Cc1ccc(NC(=O)CN2C(=O)S/C(=C/c3ccc(-c4cc(C(=O)O)ccc4C)o3)C2=O)cc1C,237.1*[fluorescence artefact?],66.1*,-0.0431,1.1,72.6*
NC(=O)c1sc2cc(C(F)(F)F)cnc2c1-c1cccs1,111.2,0.4,0.156,1.1,2.7
CCOC(=O)C1CCCN(C(=O)CSc2nccn2C)C1 (stereo not drawn),109.0,-9.0,-3.03*,1.1,-3.1
CCC(c1nnc(SCC(=O)NCCc2ccc(Cl)cc2Cl)o1)N(C)C (stereo not drawn),102.4,-7.8,0.895,1.9,-0.5
CCOc1ccc(NC(=O)N[C@@H](CCSC)C(=O)OC)cc1,103.8,-13.9,0.506,1.1,-17.1
C=C(C)C(=O)Nc1cccc(C2=NOC3(C2)C[C@@H](C(N)=O)N(C(=O)CC(c2ccccc2)c2ccccc2)C3)c1 (stereo partly drawn),x,x,-0.0312,x,x
N=c1c(C(=O)NCc2ccc(F)cc2)cc2c(=O)n3ccccc3nc2n1Cc1cccnc1,64.6,71.4*,0.47,1.1,21.6
S=C(NN=C(C1CC1)C1CC1)Nc1ccccc1,100.6,-5.3,0.00642,1.1,-8.3
COc1ccc(/C(O)=C2/C(=O)C(=O)N(CCCN(C)C)C2c2ccco2)cc1Cl (stereo not drawn),x,x,x,1,x
CCCCN1C=C(C(=O)OC)C(c2ccccc2C(F)(F)F)C(C(=O)OC)=C1,115.9,0.2,3.07*,1.1,14.9
CCCC/C=C/C(NC(=O)C(C)(C)C)c1ccccc1 (stereo not drawn),x,x,x,1.2,x
O=C(NCc1ccccc1)c1c[nH]c2cc3c(cc2c1=O)OCCO3,81.9,-16.6,0.404,2.2*,-21.1
Nc1nc(SCC(=O)Nc2ccccc2-c2ccccc2)n[nH]1,106.3,-1.2,-0.942,1.2,-3.0
COC(=O)CCC/C=C1/SCC(NC(=O)c2ccccc2)C1=O (stereo not drawn),100.1,4.8,0.139,1.3,3.8
Clc1ccc(CNCCC2=CCCCC2)cc1,x,x,-0.0437,x,x
O=C(C1=C[C@H](C2CC2)C[C@H](OCCCCO)O1)N1CCOCC1,x,x,-0.885,x,x
O=C(COc1ccc2ccccc2c1)Nc1ccc(S(=O)(=O)N2CCCCCC2)cc1,115.6,-11.9,0.0664,1,-9.9
Cc1ccccc1Nc1ncnc2c1cnn2-c1ccccc1,98.2,5.0,3.11*,1.3,-9.1
Cc1ccc(C(C)C)c(OCC(O)CN2CC(C)OC(C)C2)c1 (stereo not drawn),97.0,-2.0,-0.0158,1.1,51.5*[fluorescence artefact?]
CCOC(=O)c1cnc(Nc2nc3ccccc3o2)nc1CSc1ncccn1,212.0*[fluorescence artefact?],54.9*,0.433,1.2,2.9
CC1=Nn2c(nnc2-c2cccs2)SC1,x,x,-3.35*,x,x
O=C(NC(NC(=S)Nc1ccc(Cl)c(Cl)c1)C(Cl)(Cl)Cl)c1ccco1 (stereo not drawn),x,x,-3.83*,x,x
SMILES,ERa coact pot,ERa coact inh,hDAT+cocaine,MT1-MMP txn act,ERb coact inh
N#Cc1c(N)c(C(=O)c2ccccc2)n2c1CCCC2,102.1,-4.8,0.344,1.1,-2.6
Cc1[nH]nc2c1C(c1ccccn1)N(c1ccc(Br)cc1)C2=O (stereo not drawn),103.2,77.1*[fluorescence artefact?],1.11,1.2,-2.6
N#CC(c1ccc(O)cc1)N1CCOCC1 (stereo not drawn),112.4,-14.6,-0.151,1.3,-23.7
COc1ccc(-c2ccc(-c3noc(-c4cccc(OC)c4)n3)c(OC)n2)cc1,x,x,-1.54,1.2,x
O=C1CCCCCCC1Sc1ccccc1[N+](=O)[O-] (stereo not drawn),x,x,-0.506,x,x
COc1nc(-c2ccccc2)ccc1-c1noc(-c2ccc(F)cc2)n1,125.7,2.1,x,1.2,-0.7

# Assay outcomes: PubChem, several laboratories
